# Laboratory results published in the supplement of paper PMC5940239.
# Assays:
# [1] = test system: Madurella mycetomatis MM55; conditions: 7 days
# [2] = test system: Madurella mycetomatis MM55; test: IC90; higher = less potent; conditions: 7 days
# [3] = test system: Madurella mycetomatis MM55; test: percent growth relative to solvent control; higher = less inhibition, active = 20 or less; conditions: 100 µM; 7 days
Structure (SMILES),IC50 [1],IC90 [2],percent growth [3]
NCCN(C(=O)c1ccc(Cl)cc1Cl)c1ccc(OCc2ccc(Cl)cc2)cc1,10.5 µM,17.9 µM,4.52% (active)
CN1CCCN(C(c2ccccc2)c2ccc(Cl)cc2)CC1 (configuration not stated),10.2 µM,18.6 µM,2.74% (active)
Cc1cc(NCCc2ccccc2)nc(NC(=N)Nc2ccc(Cl)cc2)n1,10.4 µM,18.8 µM,-1.87% (active)
C[C@H](c1ccc2c(c1)CCCC2)N(C)c1ncc2c(N)nc(N)nc2n1,63.7 µM,91 µM,-2.94% (active)
Cc1nc(-c2cccc(NCc3ccccc3)c2)[nH]c1C,64 µM,93.6 µM,1.75% (active)
O=C(Nc1cnc2ccccc2c1)c1cccc(-n2cnnn2)c1,,,94.2% (inactive)
COc1ccc(OC)c(NCc2ccc3nc(N)nc(N)c3c2Cl)c1,2.3 µM,4.7 µM,-0.467% (active)
CNC(=O)C1Cc2ccccc2N1C(=O)Cc1ccc(F)cc1 (configuration not stated),,,116% (inactive)
CC1=Nc2ccc(Cl)cc2C(c2ccccc2)N1CCNC(=O)CN(C)C (configuration not stated),,,106% (inactive)
CCC(=O)Nc1ccccc1C(=O)Nc1ccccn1,,,62.5% (inactive)
Clc1ccc(-n2cc(COc3ccnc4ccccc34)nn2)cc1,,,63% (inactive)
Nc1ncnc2[nH]nc(Cc3cccc4ccccc34)c12,,,118% (inactive)
O=C(c1[nH]nc2c1CCCC2)N1CCN(Cc2ccc3c(c2)OCO3)CC1,,,81.8% (inactive)
Clc1ccc(CN2CCN(C3=NCCN3)CC2)cc1Cl,,,122% (inactive)
OC[C@H]1O[C@@H](n2c3ccc(Cl)cc3c3c(-c4cc5ccccc5o4)ncnc32)C(O)[C@H]1O (some centres not stated),,,121% (inactive)
